This passage reports binding signal results from paper PMC7862700, “An all-to-all approach to the identification of sequence-specific readers for epigenetic DNA modifications on cytosine”.

Experiment in all cases: DAPPL (digital affinity profiling via proximity ligation, sequencing); 10 mM Tris-HCl pH 7.5, 50 mM NaCl, 1 mM DTT, 4% glycerol, room temperature, 30 min; GST-TFs on glutathione beads, 16-mer random dsDNA library, 0.1% formaldehyde crosslink after washing; high values mean tight binding
One assay deals with T1, FEV (Homo sapiens, UniProt Q99581 1-238).
T1 sequence: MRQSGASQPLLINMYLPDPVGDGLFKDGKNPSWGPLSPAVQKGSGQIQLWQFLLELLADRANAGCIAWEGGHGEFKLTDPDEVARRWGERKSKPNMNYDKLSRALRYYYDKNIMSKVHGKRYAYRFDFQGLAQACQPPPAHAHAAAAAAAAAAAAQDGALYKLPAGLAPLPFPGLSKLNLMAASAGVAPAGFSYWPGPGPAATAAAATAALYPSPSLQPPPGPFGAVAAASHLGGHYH
The settings on record: protein: recombinant; tags: N-terminal GST; dsDNA, one strand shown. In short, it runs like this: (§1)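 Binding signal is each hexamer's read frequency for a factor divided by its frequency in the tag-only sample. The factors were GST-fused human transcription factors from yeast, captured on glutathione beads, DNA-barcoded and pooled with that sample. Pools were incubated with 200 nmole of a random double-stranded 16-mer DNA library in Tris/NaCl/DTT/glycerol buffer at room temperature for 30 min, then washed, crosslinked with 0.1% formaldehyde, proximity-ligated with BsaI/T4 ligase (1 h, 37 °C), PCR-amplified and sequenced on an Illumina NextSeq500.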

The target in the next assay is ETV5 (Homo sapiens, UniProt P41161 1-510). The settings on record: protein: recombinant; tags: N-terminal GST; dsDNA, one strand shown. In short, it runs like this:
as §1

For another assay, the target named is HSF1 (Homo sapiens, UniProt Q00613 1-529). The settings on record: protein: recombinant; tags: N-terminal GST; chain copies: 3; dsDNA, one strand shown. In short, it runs like this:
as §1

A further assay has as its target T2, SPIC (Homo sapiens, UniProt Q8N5J4 1-248).
T2 sequence: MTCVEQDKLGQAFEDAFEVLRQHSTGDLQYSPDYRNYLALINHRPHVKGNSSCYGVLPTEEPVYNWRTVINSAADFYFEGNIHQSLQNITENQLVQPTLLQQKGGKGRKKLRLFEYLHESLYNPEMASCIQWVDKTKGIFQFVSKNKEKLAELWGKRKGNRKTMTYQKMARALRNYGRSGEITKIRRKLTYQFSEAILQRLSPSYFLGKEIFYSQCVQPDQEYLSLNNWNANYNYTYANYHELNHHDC
The settings on record: protein: recombinant; tags: N-terminal GST; dsDNA, one strand shown. The method, boiled down:
as §1

Another assay concerns the target ELF4 (Homo sapiens, UniProt Q99607 1-663). The settings on record: protein: recombinant; tags: N-terminal GST; dsDNA, one strand shown. The method, boiled down: as §1
Another assay deals with T3, ELK4 (Homo sapiens, UniProt P28324-2 1-405).
T3 sequence: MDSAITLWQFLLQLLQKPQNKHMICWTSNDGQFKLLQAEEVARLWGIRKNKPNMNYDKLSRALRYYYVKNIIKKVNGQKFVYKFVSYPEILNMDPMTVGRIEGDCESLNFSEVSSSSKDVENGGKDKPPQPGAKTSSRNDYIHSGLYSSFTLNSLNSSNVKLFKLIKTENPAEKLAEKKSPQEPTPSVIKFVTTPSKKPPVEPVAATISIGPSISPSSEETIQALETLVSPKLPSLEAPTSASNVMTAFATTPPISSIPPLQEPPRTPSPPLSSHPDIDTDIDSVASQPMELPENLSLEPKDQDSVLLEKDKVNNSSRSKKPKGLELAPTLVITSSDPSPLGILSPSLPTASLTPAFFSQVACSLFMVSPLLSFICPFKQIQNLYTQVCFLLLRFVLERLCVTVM
The conditions noted are these: protein: recombinant; tags: N-terminal GST; dsDNA, one strand shown. In short, it runs like this: as §1

The target of a further assay is T4, ETV2 (Homo sapiens, UniProt O00321 1-342).
T4 sequence: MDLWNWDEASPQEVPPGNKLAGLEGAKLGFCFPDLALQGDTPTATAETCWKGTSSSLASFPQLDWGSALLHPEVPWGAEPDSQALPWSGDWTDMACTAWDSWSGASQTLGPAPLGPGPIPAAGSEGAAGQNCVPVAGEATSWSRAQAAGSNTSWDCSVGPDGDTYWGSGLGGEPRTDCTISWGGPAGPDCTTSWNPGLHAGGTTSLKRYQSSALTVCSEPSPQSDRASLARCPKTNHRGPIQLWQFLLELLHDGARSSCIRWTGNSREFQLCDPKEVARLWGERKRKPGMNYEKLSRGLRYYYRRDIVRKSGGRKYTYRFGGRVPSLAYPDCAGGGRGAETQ
The conditions noted are these: protein: recombinant; tags: N-terminal GST; dsDNA, one strand shown. In short, it runs like this:
as §1

For another assay, the target named is T5, ELF3 (Homo sapiens, UniProt P78545 1-371).
T5 sequence: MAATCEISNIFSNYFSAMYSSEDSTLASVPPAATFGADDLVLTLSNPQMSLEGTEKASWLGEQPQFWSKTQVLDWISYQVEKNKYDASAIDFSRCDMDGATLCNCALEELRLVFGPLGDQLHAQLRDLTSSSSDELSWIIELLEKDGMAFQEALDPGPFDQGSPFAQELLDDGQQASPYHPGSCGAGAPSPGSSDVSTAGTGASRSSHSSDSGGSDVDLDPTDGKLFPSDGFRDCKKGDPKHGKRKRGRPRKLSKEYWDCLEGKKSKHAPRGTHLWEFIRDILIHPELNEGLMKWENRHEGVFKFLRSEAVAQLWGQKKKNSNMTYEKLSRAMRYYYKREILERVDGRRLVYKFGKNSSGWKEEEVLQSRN
The conditions noted are these: protein: recombinant; tags: N-terminal GST; dsDNA, one strand shown. The method, boiled down: as §1

The target in the next assay is CRX (Homo sapiens, UniProt O43186 1-299). The conditions noted are these: protein: recombinant; tags: N-terminal GST; dsDNA, one strand shown. In short, it runs like this:
as §1

A further assay addresses ETV1 (Homo sapiens, UniProt P50549 1-477). The settings on record: protein: recombinant; tags: N-terminal GST; dsDNA, one strand shown. In short, it runs like this: as §1
The target of another assay is T6, ERF (Homo sapiens, UniProt P50548 1-548).
T6 sequence: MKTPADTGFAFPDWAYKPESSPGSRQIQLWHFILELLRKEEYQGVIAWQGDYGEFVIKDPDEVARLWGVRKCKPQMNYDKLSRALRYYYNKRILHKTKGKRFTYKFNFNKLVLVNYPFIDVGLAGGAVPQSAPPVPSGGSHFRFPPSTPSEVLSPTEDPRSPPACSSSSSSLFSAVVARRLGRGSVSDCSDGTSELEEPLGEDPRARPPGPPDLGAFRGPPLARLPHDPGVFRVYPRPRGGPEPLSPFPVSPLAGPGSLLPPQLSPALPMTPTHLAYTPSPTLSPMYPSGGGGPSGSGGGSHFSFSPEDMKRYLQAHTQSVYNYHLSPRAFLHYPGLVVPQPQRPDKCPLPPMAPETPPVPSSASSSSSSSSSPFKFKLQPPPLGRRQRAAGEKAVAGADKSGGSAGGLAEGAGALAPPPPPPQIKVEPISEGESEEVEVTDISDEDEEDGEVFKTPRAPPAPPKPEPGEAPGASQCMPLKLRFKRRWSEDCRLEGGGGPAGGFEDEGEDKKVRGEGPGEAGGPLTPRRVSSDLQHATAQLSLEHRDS
The conditions noted are these: protein: recombinant; tags: N-terminal GST; dsDNA, one strand shown. The method, boiled down: as §1

A further assay concerns the target T7, ETV3L (Homo sapiens, UniProt Q6ZN32 1-361).
T7 sequence: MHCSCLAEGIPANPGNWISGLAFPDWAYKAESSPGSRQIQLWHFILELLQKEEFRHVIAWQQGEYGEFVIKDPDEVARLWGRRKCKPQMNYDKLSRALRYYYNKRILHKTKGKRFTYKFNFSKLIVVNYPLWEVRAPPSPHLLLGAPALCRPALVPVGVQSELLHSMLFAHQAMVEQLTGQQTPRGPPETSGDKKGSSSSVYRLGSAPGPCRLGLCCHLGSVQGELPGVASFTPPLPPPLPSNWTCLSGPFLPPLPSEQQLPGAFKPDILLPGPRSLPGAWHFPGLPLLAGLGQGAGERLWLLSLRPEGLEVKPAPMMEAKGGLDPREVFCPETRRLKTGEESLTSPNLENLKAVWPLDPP
The settings on record: protein: recombinant; tags: N-terminal GST; dsDNA, one strand shown. The method, boiled down:
as §1

The target in a further assay is T8, ETS2 (Homo sapiens, UniProt P15036 1-469).
T8 sequence: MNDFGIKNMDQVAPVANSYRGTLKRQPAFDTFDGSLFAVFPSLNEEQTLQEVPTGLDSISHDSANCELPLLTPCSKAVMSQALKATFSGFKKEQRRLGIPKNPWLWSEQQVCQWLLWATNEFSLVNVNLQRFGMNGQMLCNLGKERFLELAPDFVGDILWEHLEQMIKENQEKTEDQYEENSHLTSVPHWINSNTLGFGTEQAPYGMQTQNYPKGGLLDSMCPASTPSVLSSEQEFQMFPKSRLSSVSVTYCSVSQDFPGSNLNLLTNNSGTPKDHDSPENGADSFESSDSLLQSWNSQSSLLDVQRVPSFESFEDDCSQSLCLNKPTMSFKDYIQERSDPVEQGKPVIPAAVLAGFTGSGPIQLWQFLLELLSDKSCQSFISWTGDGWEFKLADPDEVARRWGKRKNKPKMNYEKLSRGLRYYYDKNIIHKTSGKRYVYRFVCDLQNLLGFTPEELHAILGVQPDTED
The settings on record: protein: recombinant; tags: N-terminal GST; dsDNA, one strand shown. In short, it runs like this: as §1

A further assay has as its target T9, SPDEF (Homo sapiens, UniProt O95238 1-335).
T9 sequence: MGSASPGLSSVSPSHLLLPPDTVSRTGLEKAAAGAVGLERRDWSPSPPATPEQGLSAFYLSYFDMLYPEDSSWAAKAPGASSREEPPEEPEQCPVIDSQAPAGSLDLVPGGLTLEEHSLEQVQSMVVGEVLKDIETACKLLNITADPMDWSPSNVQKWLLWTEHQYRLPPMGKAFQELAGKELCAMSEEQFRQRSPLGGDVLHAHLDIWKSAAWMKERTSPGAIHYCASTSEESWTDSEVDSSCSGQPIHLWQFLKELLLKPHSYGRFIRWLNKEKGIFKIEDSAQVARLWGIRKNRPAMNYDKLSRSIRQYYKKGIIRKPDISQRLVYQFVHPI
The settings on record: protein: recombinant; tags: N-terminal GST; dsDNA, one strand shown. In short, it runs like this: as §1

The next assay concerns the target T10, ETV7 (Homo sapiens, UniProt Q9Y603 1-341).
T10 sequence: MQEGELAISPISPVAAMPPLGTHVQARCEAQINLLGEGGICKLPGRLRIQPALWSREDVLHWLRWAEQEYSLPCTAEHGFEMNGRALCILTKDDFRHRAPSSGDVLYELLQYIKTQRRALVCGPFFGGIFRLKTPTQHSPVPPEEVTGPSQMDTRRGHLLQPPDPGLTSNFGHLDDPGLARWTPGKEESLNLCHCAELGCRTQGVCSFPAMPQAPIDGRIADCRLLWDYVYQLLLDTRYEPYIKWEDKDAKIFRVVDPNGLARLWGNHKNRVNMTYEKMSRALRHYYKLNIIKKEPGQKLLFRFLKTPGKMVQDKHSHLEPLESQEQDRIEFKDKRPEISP
The settings on record: protein: recombinant; tags: N-terminal GST; dsDNA, one strand shown. In short, it runs like this: as §1

A further assay concerns the target T11, ELF5 (Homo sapiens, UniProt Q9UKW6-2 1-255).
T11 sequence: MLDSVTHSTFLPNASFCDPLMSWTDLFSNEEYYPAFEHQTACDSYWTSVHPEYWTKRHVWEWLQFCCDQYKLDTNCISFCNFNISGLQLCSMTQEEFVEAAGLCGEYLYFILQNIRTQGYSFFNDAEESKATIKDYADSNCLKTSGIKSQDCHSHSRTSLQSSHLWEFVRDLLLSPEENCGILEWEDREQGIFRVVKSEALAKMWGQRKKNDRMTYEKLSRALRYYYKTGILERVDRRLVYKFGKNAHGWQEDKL
The conditions noted are these: protein: recombinant; tags: N-terminal GST; dsDNA, one strand shown. In short, it runs like this:
as §1

In the next assay the target is T12, ETV3 (Homo sapiens, UniProt P41162-2 1-143).
T12 sequence: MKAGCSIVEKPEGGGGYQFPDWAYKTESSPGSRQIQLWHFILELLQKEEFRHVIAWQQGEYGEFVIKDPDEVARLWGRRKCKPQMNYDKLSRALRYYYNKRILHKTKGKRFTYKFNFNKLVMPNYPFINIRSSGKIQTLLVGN
The conditions noted are these: protein: recombinant; tags: N-terminal GST; dsDNA, one strand shown. The method, boiled down:
as §1

Another assay addresses ETV6 (Homo sapiens, UniProt P41212 1-452). The settings on record: protein: recombinant; tags: N-terminal GST; dsDNA, one strand shown. In short, it runs like this: as §1

HSF1, sequence (Q00613 whole entry): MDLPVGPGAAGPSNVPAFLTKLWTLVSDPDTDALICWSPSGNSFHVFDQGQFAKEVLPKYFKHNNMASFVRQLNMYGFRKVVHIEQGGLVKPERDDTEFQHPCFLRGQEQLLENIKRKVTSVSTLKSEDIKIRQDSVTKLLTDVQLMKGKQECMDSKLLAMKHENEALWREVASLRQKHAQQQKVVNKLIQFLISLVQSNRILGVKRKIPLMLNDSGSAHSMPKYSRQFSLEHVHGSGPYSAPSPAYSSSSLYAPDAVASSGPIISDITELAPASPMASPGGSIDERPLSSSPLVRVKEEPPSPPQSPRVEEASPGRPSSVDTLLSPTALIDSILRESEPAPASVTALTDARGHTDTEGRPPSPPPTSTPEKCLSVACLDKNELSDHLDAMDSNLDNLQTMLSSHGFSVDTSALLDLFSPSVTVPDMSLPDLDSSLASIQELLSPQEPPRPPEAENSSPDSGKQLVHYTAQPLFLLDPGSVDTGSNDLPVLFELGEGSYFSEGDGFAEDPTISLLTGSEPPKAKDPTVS
ETV5, sequence (P41161 whole entry): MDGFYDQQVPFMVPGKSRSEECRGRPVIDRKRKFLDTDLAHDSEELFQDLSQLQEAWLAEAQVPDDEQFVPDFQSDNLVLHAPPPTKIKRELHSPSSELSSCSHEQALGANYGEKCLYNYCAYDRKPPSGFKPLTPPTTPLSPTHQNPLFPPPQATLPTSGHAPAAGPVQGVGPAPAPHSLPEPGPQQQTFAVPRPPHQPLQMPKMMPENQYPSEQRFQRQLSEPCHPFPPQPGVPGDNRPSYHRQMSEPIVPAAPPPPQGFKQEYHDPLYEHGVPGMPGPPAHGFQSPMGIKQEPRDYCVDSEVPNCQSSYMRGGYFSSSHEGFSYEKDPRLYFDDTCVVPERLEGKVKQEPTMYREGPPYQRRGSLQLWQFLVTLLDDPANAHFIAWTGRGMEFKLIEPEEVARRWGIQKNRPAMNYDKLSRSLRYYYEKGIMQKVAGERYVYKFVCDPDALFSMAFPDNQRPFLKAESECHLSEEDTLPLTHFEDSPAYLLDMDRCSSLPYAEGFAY
ETV1, sequence (P50549 whole entry): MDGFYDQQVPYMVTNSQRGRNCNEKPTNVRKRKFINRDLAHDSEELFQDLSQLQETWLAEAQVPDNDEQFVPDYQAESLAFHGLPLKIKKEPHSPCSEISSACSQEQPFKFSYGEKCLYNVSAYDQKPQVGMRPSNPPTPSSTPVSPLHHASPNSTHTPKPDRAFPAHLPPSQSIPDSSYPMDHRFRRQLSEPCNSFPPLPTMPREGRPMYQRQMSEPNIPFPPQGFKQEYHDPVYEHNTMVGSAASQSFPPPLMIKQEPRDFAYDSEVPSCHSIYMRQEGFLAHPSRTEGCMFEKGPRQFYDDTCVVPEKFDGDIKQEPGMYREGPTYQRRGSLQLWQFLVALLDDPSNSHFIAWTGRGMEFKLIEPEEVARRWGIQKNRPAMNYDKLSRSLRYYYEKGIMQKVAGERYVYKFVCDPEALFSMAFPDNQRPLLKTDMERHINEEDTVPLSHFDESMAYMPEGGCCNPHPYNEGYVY
ELF4, sequence (Q99607 whole entry): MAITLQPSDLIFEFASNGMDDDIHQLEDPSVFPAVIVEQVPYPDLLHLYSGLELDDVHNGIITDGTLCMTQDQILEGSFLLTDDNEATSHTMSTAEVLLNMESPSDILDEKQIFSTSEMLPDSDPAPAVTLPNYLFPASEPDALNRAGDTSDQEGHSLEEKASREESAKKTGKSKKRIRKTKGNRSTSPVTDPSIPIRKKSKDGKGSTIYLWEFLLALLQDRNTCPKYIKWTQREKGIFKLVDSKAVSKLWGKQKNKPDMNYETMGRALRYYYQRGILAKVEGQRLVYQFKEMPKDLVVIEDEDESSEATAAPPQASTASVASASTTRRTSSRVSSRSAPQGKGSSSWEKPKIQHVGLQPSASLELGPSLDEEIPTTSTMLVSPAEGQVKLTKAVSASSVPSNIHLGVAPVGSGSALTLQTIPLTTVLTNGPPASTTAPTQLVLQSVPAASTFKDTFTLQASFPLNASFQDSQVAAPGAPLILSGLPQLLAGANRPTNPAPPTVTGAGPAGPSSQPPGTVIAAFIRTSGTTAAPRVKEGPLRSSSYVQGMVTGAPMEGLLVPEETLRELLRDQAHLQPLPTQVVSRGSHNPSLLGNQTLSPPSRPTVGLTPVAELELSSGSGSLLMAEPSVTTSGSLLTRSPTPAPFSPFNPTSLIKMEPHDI
ETV6, sequence (P41212 whole entry): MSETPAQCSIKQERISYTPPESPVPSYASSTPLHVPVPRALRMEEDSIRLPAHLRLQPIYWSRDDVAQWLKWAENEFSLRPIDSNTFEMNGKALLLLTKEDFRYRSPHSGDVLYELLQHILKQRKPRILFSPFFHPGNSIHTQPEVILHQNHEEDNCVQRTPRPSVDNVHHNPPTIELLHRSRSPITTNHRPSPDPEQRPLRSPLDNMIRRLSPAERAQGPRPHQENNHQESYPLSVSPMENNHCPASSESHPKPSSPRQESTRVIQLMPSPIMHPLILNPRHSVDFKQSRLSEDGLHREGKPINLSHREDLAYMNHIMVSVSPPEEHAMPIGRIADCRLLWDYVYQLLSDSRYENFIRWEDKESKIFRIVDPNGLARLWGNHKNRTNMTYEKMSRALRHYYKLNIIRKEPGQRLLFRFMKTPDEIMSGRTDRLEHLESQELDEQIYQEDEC
CRX, sequence (O43186 whole entry): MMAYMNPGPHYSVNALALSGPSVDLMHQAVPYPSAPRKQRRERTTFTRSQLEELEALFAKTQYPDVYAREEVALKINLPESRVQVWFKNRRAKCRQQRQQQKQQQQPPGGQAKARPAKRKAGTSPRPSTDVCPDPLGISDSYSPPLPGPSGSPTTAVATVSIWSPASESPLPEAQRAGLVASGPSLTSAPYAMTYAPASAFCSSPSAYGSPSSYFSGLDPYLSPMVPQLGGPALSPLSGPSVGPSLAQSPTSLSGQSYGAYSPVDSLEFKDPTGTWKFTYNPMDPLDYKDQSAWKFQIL

With TACTTC, the binding signal with FEV was 4.27 fold enrichment (6-mer frequency, TF over GST control); with ETV5 it was 3.65 fold enrichment (6-mer frequency, TF over GST control); with HSF1 it was 1.43 fold enrichment (6-mer frequency, TF over GST control); in the assay with SPIC, 3.27 fold enrichment (6-mer frequency, TF over GST control); in the assay with ELF4 it was 3.17 fold enrichment (6-mer frequency, TF over GST control); in the assay with ELK4 it was 3.03 fold enrichment (6-mer frequency, TF over GST control). Further, the binding signal is 3.6 fold enrichment (6-mer frequency, TF over GST control) with ETV2; 3.4 fold enrichment (6-mer frequency, TF over GST control) in the assay with ELF3; 1.48 fold enrichment (6-mer frequency, TF over GST control) with CRX; 3.6 fold enrichment (6-mer frequency, TF over GST control) with ETV1; 3.18 fold enrichment (6-mer frequency, TF over GST control) with ERF; 3.22 fold enrichment (6-mer frequency, TF over GST control) with ETV3L. Moreover, the binding signal with ETS2 was 3.64 fold enrichment (6-mer frequency, TF over GST control); with SPDEF it was 4.31 fold enrichment (6-mer frequency, TF over GST control); with ETV7 it was 3.62 fold enrichment (6-mer frequency, TF over GST control); with ELF5 it was 4.77 fold enrichment (6-mer frequency, TF over GST control); with ETV3 it was 3.67 fold enrichment (6-mer frequency, TF over GST control); with ETV6, 4.67 fold enrichment (6-mer frequency, TF over GST control).
